Rows were chosen to be rich in hits. Some 0.81% of all compounds tested hit in one or more screens of this group.
TRHR agonist-1: activates the human TRH receptor | TRHR cells, calcium flux fluo-8, FDSS agonist mode | activation, % at 2 µM | hit rate 0.18% among 360,000 | AID 493084; in the data active = activation above about 30%; note: 0% is about no effect
Target sequence (P34981 whole entry, looked up): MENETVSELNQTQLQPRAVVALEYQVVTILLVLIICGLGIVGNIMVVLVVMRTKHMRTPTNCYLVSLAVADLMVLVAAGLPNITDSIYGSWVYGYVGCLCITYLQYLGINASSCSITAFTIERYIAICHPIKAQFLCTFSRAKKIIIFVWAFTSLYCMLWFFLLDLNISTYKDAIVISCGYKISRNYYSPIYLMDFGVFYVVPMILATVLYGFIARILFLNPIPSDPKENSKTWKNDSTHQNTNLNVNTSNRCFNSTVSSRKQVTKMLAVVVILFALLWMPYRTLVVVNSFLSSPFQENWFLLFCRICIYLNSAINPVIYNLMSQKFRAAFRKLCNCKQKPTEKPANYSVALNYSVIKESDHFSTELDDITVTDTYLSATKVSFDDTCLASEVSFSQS
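TRHR-expressing cells, plated overnight in medium with 10% serum, were loaded with fluo-8 calcium dye at room temperature. After a 10 s baseline, library compound was pin-added and calcium release was recorded kinetically (ex 480/em 530) as agonist response.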
TRHR enhancer-1: allosterically enhances the human TRH receptor; P34981; hit rate 0.66% among 360,000; enhancement, % at 2 µM; AID 493056; TRHR cells, fluo-8 calcium fluorescence, EC20 TRH enhancement; in the data active = enhancement above about 30%; note: 0% is about no effect
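Enhancer read-out: after compound pinning and an initial kinetic agonist-mode read, an EC20 of TRH (10 nM final) was injected and fluo-8 calcium signal (Ex 480/Em 530) followed at 1 s/cycle for 100 cycles in TRHR-expressing cells.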
TRPML1 ag: agonists of human TRPML1 channel; Q9GZU1; TRPML1-expressing cells, Ca2+ dye fluorescence, FDSS; activation, % (no concentration beside the values); hit rate 0.12% among 410,000; in the data active = activation above about 50%; inconclusive = mostly about 30% to 49%; note: 0% is about no effect
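Tetracycline-induced TRPML1-DL cells are seeded and incubated overnight before loading with a no-wash Ca2+ dye and quencher. Agonist activity is taken from the 110 s fluorescence read following compound pin-transfer on an FDSS, before EC80 54-4 challenge.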
TRPML1 blocker: blocks the human TRPML1 channel | TRPML1-inducible cells, Ca2+ dye fluorescence, FDSS; hits give low values; inhibition of EC80 agonist-evoked calcium signal | activity change, negative = inhibition, % (no concentration beside the values) | hit rate 0.02% among 390,000; in the data active = activity change below about -50%; inconclusive = between about -30% and that limit;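 note: stimulus is agonist 54-4 at its EC80 concentration; % is set by controls: 0 for no effect and ±100 for the full control effect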
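Tet-induced TRPML1-DL cells loaded with Ca8 no-wash calcium dye were read kinetically on FDSS. Compound addition was followed by EC80 agonist 54-4 (4 uM final); inhibition was read over 110 s.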
TSG101-PTAP inh: blocks PTAP/TSG101 interaction to inhibit HIV-1 budding. Potency, µM (top dose mostly 115 µM), for inactives: at the top dose activity change, negative = inhibition, hits mostly inhibitors. AID 493005. Fluorescence polarization, FITC-PTAP peptide / Tsg101 binding. 340,000 tested, under 10 active; active = well fitted inhibition curve with a large enough effect in the main read-out, with a control signal flat, not every such curve was filed as active; inconclusive = small, poorly fitted or top-dose-only effect, or effect the other way, or a change in a side signal; inactive = no such curve, though single readings can be large or run the other way; note: potency is the fitted concentration of half-maximal effect; % of control where 0% means no effect
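Fluorescence anisotropy tracks displacement of a FITC-tagged PTAP peptide (50 nM) from the Tsg101 binding domain (10 uM), following a 20 min room-temperature incubation at pH 7.5.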
TRHR enhancer-2: confirmation of human TRH receptor allosteric enhancers; shares compounds with TRHR enhancer-1; 970 tested, under 10 active; TRH receptor cell assay, enhancer confirmation qHTS; AID 493076; activity change, negative = inhibition, % at 46.1 µM;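 note: compound effect scored on response to added TRH at EC20 of 10 nM; 0% is about no effect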
TRHR agonist-2: human TRH receptor agonism confirmation | hit rate 8% among 970 | AID 493078 | TRHR-expressing cells, agonist activation read-out | Potency, µM (titrated, usually from 46.1 µM), for inactives: top-dose activation, hits mostly activators | shares compounds with TRHR enhancer-1; note: potency is the fitted concentration of half-maximal effect; 0% is about no effect; nearly all actives have a fitted effect of over 75% in size
An asterisk follows results filed as active; ? = inconclusive; · = not tested or not shown. Unless noted, calls come from the whole dose curve; as a rule, active = well fitted curve in the direction sought with a large enough effect; inconclusive = small, poorly fitted or top-dose-only effect, or another doubt; inactive = no such curve, though single readings can be large; an effect the other way counts as inactive or inconclusive.

SMILES	TRHR agonist-1	TRHR enhancer-1	TRPML1 ag	TRPML1 blocker	TSG101-PTAP inh	TRHR enhancer-2	TRHR agonist-2
Cc1cc(C)n(-c2ccc(NC(=O)C3CCCCN3C(=O)c3ccoc3)cc2)n1 (configuration not stated)	0	2	0	-14	-4%	·	·
Cn1c(O)c(N=NC(=N)N)c2ccccc21	1	66*	·	·	-2%	-2	-1%
Cc1ccc2nc(-c3ccc(NC(=O)COC(=O)c4cncc(Br)c4)cc3)sc2c1	0	44*	2	18	-2%	5	0%
Cn1nnnc1SCc1c(F)cccc1F	0	42*	0	-3	-1%	?	2%
CN1/C(=C\C(=S)NC(=O)c2ccc([N+](=O)[O-])cc2)C(C)(C)c2ccccc21	-1	48*	3	12	-2%	-4	2%
CCN1C(=O)[C@H]2[C@H]3[C@H](O)[C@H](O)CC(=O)[C@@H]3CC[C@H]2C1=O	·	·	0	·	·	·	·
O=C(Cc1ccc(OCC2CCCCC2)cc1)NO	·	·	0	·	·	·	·
O=C(O)c1ccc(CSc2nnc(-c3ccccc3Cl)n2-c2ccccc2)cc1	1	51*	0	-6	-1%	-10	0%
COc1ccc(CN2CC[C@H]3C=CC[C@@H](C(=O)Nc4ccc(Cl)cc4Cl)[C@H]3C2=O)cc1OC	·	·	-1	·	·	·	·
N#Cc1c(N)nc(SCC(=O)OCc2ccccc2)c(C#N)c1-c1ccco1	0	65*	3	24	-3%	-8	4%
COc1cc2cc(CN(CCc3ccccc3C)C(=S)NCCCN(C)C)c(=O)[nH]c2cc1OC	0	-2	0	-9	-11%	·	·
COc1ccc(CCNC(=O)CSc2nc(C)nc3c2c(=O)n(C)c(=O)n3C)cc1OC	0	45*	-1	21	-2%	-3	1%
C=CCN(C(=O)CSc1nc2[nH]ncc2c(=O)n1-c1ccccc1OC)c1ccccc1	31*	-5	1	-10	-13%	-3	3%
CCN(CC)S(=O)(=O)c1ccc(N2CCCCC2)c(NC(=O)/C(C#N)=C/c2ccc(OC)cc2)c1	0	2	0	3	-3%	·	·
COc1ccccc1CCC(=O)O	·	·	0	·	·	·	·
COc1nc(N)nc(CC(=O)C2CC2)n1	0	62*	0	-10	-5%	-2	-1%
CN1CCC(=NNC(=O)CSc2ccc(Cl)cc2)CC1	0	44*	0	30	1%	-5	0%
c1ccc2nccnc2c1	·	·	1	·	·	·	·
CCN(CC(=O)Nc1c(F)cccc1F)C(=O)c1cccc(S(=O)(=O)N2CCCCCC2)c1	0	42*	0	-12	0%	-3	1%
Cc1csc(N2CCCC2=O)n1	0	41*	0	-14	-1%	5	-1%
COC(=O)c1ccc(S(N)(=O)=O)o1	1	0	-1	22	-2%	·	·
O=[N+]([O-])c1cccc(N=Cc2sc3ccccc3c2O)c1	1	43*	·	·	·	-3	0%
C=C1C=C(C(F)F)n2ncc(C(=O)N3CCCCC3)c2N1	·	·	-1	·	·	·	·
CCOCCCNC(=O)c1c(NC(=O)c2nc(SCC)ncc2Cl)sc2c1CCCC2	·	·	0	·	·	·	·
CNC(=O)C(=O)Nc1c(C)cc(C)cc1C	-1	41*	-1	13	-2%	1	6%
SMILES	TRHR agonist-1	TRHR enhancer-1	TRPML1 ag	TRPML1 blocker	TSG101-PTAP inh	TRHR enhancer-2	TRHR agonist-2
O=C(C[n+]1cccc2cccc(O)c21)c1ccc2ccccc2c1	·	·	1	·	·	·	·
CCC(C)NCC(O)(c1ccc(Cl)cc1)c1ccc(Cl)cc1 (configuration not stated)	1	50*	2	-21	0%	-5	?
COc1ccc(NC(=O)c2ccc(-c3nn(C)c(=O)c4ccccc34)cc2)cc1	-1	44*	0	14	-2%	5	-1%
COc1cc2nc(NC3CCN(Cc4ccccc4)CC3)nc(N3CCCN(C)CC3)c2cc1OC	·	·	0	·	·	·	·
O=C(CN1CCC(C(=O)c2ccc3c(c2)OCCO3)CC1)Nc1ccccc1F	0	48*	1	-19	-1%	-9	1%
O=C(CSc1nccc(=O)[nH]1)Nc1ccc2c(c1)OCCO2	1	4	0	10	1%	·	·
Cc1cc(=O)[nH]c2ccc(O)cc12	·	·	0	·	·	·	·
CCCN1C(=O)CC(c2ccco2)Sc2ccccc21 (configuration not stated)	0	-2	1	3	-3%	·	·
COC(=O)c1cc2n(n1)CCN(Cc1ccc(C)cc1)C2=O	0	8	-1	4	-3%	·	·
COc1nc(-c2ccccc2)ccc1-c1noc(-c2cccnc2)n1	-2	46*	0	7	1%	13	7%
O=S(=O)(c1cccc(S(=O)(=O)N2CCC(N3CCCCC3)CC2)c1)N1CCOCC1	0	49*	·	·	·	-2	1%
Cc1ccc(S(=O)(=O)c2nnn3c2nc(NCc2cccs2)c2sccc23)cc1	0	3	0	-6	·	·	·
CCCCc1c(O)nc(SCC(=O)NCCc2ccc(OC)c(OC)c2)[nH]c1=O	0	41*	1	1	2%	9	1%
Cc1ccc2c(c1)CCC2=O	·	·	-1	·	·	·	·
COc1ccccc1/C=c1/[nH]c(=O)/c(=C\c2ccccc2OC)[nH]c1=O	·	·	0	·	·	·	·
Nc1c(Cl)cc(/C=C2\C=Cc3ccccc32)cc1Cl	·	·	-1	·	·	·	·
Cc1cc(C)nc(-n2nc(C)cc2NC(=O)CNCc2ccccc2)n1	0	6	1	-6	-11%	·	·
C[C@@H]1[C@H](c2ccccc2)OCCS(=O)(=O)N1Cc1cccc(C(F)(F)F)c1	·	·	0	·	·	·	·
O=C(NCc1ccccc1F)C1CC(=O)N(c2ccc3c(c2)OCCO3)C1 (configuration not stated)	0	-4	-1	7	0%	·	·
COc1ccc(C(=O)NNC(=O)c2cccc(F)c2)cc1	0	45*	0	1	1%	-1	1%

Source: PubChem
